# PubChem BioAssay (EPA / NIEHS)
# Records with an inconclusive call do not appear. Activity calls are given as the source filed them. The calls were made as follows, unless noted: active = hit-call score of the fitted dose curve at least 0.9, where 1 is the maximum; inconclusive = response in the unintended direction; inactive = score below 0.9.
# What was measured:
# PGR (gene 5241) [1] = molecular target: PGR (gene 5241) (UniProt P06401); assay: TOX21_PR_BLA_Followup_Agonist_ratio: Tox21 HEK293 Progesterone Receptor (PR) Agonism Beta-lactamase Follow-Up Assay, Ratio (AID 2283933)
# PGR (gene 5241), sequence (P06401 whole entry, looked up): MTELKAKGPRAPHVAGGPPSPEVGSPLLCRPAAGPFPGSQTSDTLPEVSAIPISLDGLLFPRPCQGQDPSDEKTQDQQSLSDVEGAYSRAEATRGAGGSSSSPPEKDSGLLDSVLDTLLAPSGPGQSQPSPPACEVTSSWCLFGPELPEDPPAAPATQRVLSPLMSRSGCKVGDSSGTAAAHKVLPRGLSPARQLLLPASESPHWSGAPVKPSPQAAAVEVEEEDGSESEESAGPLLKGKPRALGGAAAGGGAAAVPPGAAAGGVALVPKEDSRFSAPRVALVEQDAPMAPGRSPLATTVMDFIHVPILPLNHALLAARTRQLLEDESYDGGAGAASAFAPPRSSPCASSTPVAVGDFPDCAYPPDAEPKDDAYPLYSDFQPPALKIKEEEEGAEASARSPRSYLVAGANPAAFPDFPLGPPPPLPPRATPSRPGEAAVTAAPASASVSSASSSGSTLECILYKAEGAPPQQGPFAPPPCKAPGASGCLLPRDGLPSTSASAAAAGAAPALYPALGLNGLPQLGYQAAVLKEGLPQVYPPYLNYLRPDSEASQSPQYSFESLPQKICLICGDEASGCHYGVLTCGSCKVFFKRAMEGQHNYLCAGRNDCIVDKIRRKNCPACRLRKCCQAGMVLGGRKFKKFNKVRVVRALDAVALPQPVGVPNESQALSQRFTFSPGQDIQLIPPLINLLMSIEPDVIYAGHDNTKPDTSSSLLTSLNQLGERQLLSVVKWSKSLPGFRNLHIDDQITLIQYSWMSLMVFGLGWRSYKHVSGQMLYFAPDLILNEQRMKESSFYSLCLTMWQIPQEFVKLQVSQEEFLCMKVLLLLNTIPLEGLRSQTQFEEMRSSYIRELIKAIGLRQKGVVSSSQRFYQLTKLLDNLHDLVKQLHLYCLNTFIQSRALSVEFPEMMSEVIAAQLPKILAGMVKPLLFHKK
# In short: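 HEK293T PR-UAS-bla, 2% CS-FBS; 6 hr preincubation, cpd/DMSO pinned, 16 hr 37C/5% CO2; LiveBLAzer B/G 2 hr RT; FRET ch2/ch1 ratio, agonist direction vs DMSO. Viability by CellTiter-Glo in same wells.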
# PGR (gene 5241) [2] = molecular target: PGR (gene 5241) (UniProt P06401); assay: TOX21_PR_BLA_Followup_Antagonist_ratio: Tox21 HEK293 Progesterone Receptor (PR) Antagonism Beta-lactamase Follow-Up Assay, Ratio (AID 2283934)
# In short: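 HEK293T PR-UAS-bla, 2% CS-FBS; 6 hr plating, then cpd + R5020 (1 nM final), 16 hr 37C/5% CO2. B/G FRET substrate 2 h RT. Ratio ch2/ch1 vs DMSO; CellTiter-Glo viability multiplexed, autofluorescence checked.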
# [3] = TOX21_PR_BLA_Followup_Agonist_viability: Viability Assessment in the Tox21 HEK293 Progesterone Receptor (PR) Agonism Beta-lactamase Follow-Up Assay (AID 2283935);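 also: cells exposed to compound for 16 hr at 37 °C; signal loss means lower viability so actives are cytotoxic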
# In short: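 HEK293T PR-UAS-bla, 3,000 cells/well, 2% CS-FBS; 6 hr pre-incubation; cpd in DMSO, 16 hr 37C; LiveBLAzer 2 hr RT, then CellTiter-Glo 30 min RT, luminescence. Decrease = lost viability.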
# [4] = TOX21_PR_BLA_Followup_Antagonist_viability: Viability Assessment in the Tox21 HEK293 Progesterone Receptor (PR) Antagonism Beta-lactamase Follow-Up Assay (AID 2283936);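 also: hits lower the luminescence signal meaning cytotoxicity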
# In short: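 PR-UAS-bla HEK293T cells (3,000/well, 2% charcoal-stripped FBS) given compound plus R5020 agonist, 16 h at 37C. CellTiter-Glo added after bla read, 30 min at room temperature; luminescence loss indicates cytotoxicity.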
# PGR (gene 5241) [5] = molecular target: PGR (gene 5241) (UniProt P06401); assay: TOX21_PR_LUC_Followup_Agonist: Tox21 HEK293 Progesterone Receptor (PR) Agonism Luciferase Follow-Up Assay (AID 2283937; active = hit-call score of the fitted dose curve at least 0.9, where 1 is the maximum; inactive = score below 0.9)
# In short: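 Cells: HEK293-PR-A-luc, 3,000/well, 10% charcoal-stripped FBS assay medium. Compound added after 5 h; 16 h, 37C, 0% CO2. ONE-Glo luciferase, luminescence. Positive fit vs DMSO.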
# PGR (gene 5241) [6] = molecular target: PGR (gene 5241) (UniProt P06401); assay: TOX21_PR_LUC_Followup_Antagonist: Tox21 HEK293 Progesterone Receptor (PR) Antagonism Luciferase Follow-Up Assay (AID 2283938);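 also: curve fitted upward as signal gain over DMSO baseline despite antagonist label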
# In short: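 Cells are grown 5 days in charcoal-stripped-FBS assay medium, plated, left 5 h, then dosed with compound and incubated 16 h. ONE-Glo reagent is added and luminescence read after 30 min.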
# [7] = TOX21_PR_LUC_Followup_Antagonist_viability: Viability Assessment in the Tox21 HEK293 Progesterone Receptor (PR) Antagonism Luciferase Follow-Up Assay (AID 2283940)
# In short: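 Multiplexed viability counter-screen: after 5 days in charcoal-stripped-FBS medium, HEK293-PR-A-luc cells are plated, pinned with DMSO-dissolved compounds for 16 h at 37C, and ATP content is quantified luminescently via CellTiter-Glo.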
# [8] = CEETOX_H295R_11DCORT_noMTC: CeeTox H295R High-throughput Steroidogenesis Assay for 11-Deoxycortisol (11DCORT), maximum tolerated concentration (MTC) filtered results only (AID 2283911; active = hit-call score of the fitted dose curve at least 0.9, where 1 is the maximum; inactive = score below 0.9); conditions: actives raise or lower the signal
# In short: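 Steroidogenesis was stimulated in H295R cells with 10 uM forskolin for 48 h before a 48 h chemical exposure. Secreted 11-deoxycortisol was measured by tandem mass spectrometry and fitted bidirectionally against DMSO controls.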
# [9] = CEETOX_H295R_OHPREG_noMTC: CeeTox H295R High-throughput Steroidogenesis Assay for OH-Pregnenolone (OHPREG), maximum tolerated concentration (MTC) filtered results only (AID 2283912; active = hit-call score of the fitted dose curve at least 0.9, where 1 is the maximum; inactive = score below 0.9); conditions: actives raise or lower the signal
# In short: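 Steroidogenesis in H295R cells (OECD 456, modified): after 48 h forskolin priming and 48 h chemical treatment, secreted 17alpha-hydroxypregnenolone is measured by HPLC-MS/MS. Activity is fitted in both directions against DMSO; concentrations are not filtered by MTT-based MTC.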
# [10] = CEETOX_H295R_OHPROG_noMTC: CeeTox H295R High-throughput Steroidogenesis Assay for OH-Progesterone (OHPROG), maximum tolerated concentration (MTC) filtered results only (AID 2283914; active = hit-call score of the fitted dose curve at least 0.9, where 1 is the maximum; inactive = score below 0.9); conditions: actives raise or lower the signal
# In short: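 Forskolin 10 uM, 48 h prestim → test cmpd in DMSO (0.1% final), 48 h → medium MTBE extraction → LC-MS/MS quant of 17alpha-OH-progesterone. Bidirectional fit vs DMSO; no MTT-based MTC filtering.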
# [11] = CEETOX_H295R_CORTISOL_noMTC: CeeTox H295R High-throughput Steroidogenesis Assay for Cortisol, maximum tolerated concentration (MTC) filtered results only (AID 2283916; active = hit-call score of the fitted dose curve at least 0.9, where 1 is the maximum; inactive = score below 0.9); conditions: actives raise or lower the signal
# In short: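 Cortisol secretion measured by LC-MS/MS after 48 h chemical treatment (final 0.1% DMSO) of forskolin-primed (10 uM, 48 h) H295R cells; gain or loss fitted relative to DMSO, without maximum-tolerated-concentration filtering.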
# [12] = CEETOX_H295R_CORTIC_noMTC: CeeTox H295R High-throughput Steroidogenesis Assay for Corticosterone (CORTIC), maximum tolerated concentration (MTC) filtered results only (AID 2283917; active = hit-call score of the fitted dose curve at least 0.9, where 1 is the maximum; inactive = score below 0.9); conditions: actives raise or lower the signal
# In short: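 Following OECD 456 with minor changes, H295R cultures received 10 uM forskolin for 48 h, then test chemical at 0.1% DMSO for 48 h. Media steroids were extracted and measured by LC-MS/MS.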
# [13] = CEETOX_H295R_DOC_noMTC: CeeTox H295R High-throughput Steroidogenesis Assay for DOC, maximum tolerated concentration (MTC) filtered results only (AID 2283918; active = hit-call score of the fitted dose curve at least 0.9, where 1 is the maximum; inactive = score below 0.9); conditions: actives raise or lower the signal
# In short: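 11-Deoxycorticosterone secreted by human adrenal H295R cells quantified by HPLC-MS/MS after 48 h chemical exposure (0.1% DMSO), following 48 h 10 uM forskolin prestimulation. Concentrations not filtered by MTT-derived MTC; bidirectional fitting.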
# [14] = CEETOX_H295R_PROG_noMTC: CeeTox H295R High-throughput Steroidogenesis Assay for Progesterone (PROG), maximum tolerated concentration (MTC) filtered results only (AID 2283920; active = hit-call score of the fitted dose curve at least 0.9, where 1 is the maximum; inactive = score below 0.9); conditions: actives raise or lower the signal
# In short: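 H295R cells; forskolin 10 uM x 48 h prestim; test cpd 48 h, 0.1% DMSO final; media progesterone via LC-MS/MS; bidirectional fit vs DMSO; no MTT-based MTC filter applied.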
# [15] = CPHEA_Stoker_NIS_Cytotoxicity: Cytotoxicity Assessment for CPHEA's Radioactive Iodide Uptake (RAIU) Assay for Sodium/Iodide Symporter (NIS) Inhibition, Stoker and Laws Labs (AID 2283897)
# In short: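 ATP luminescence (Cell Titer Glo) measured viability, with loss of signal normalized to DMSO controls. Cells: hNIS-HEK293T-EPA, seeded 40 hours prior. Dosing: 0.001–100uM, 2 hours, room temperature, uptake buffer pH 7.4.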
# [16] = test system: Sodium/Iodide Symporter (NIS), SLC5A5 (gene 6528); assay: CPHEA_Stoker_NIS_Inhibition_RAIU: CPHEA's Radioactive Iodide Uptake (RAIU) Assay for Sodium/Iodide Symporter (NIS) Inhibition, Stoker and Laws Labs (AID 2283841)
# In short: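 Iodide uptake through human NIS is measured in an engineered HEK293T line. Cells take up 125I (329pM final) for 2 hours at room temperature alongside chemicals at 0.001–100uM. Retained radioactivity is counted, and the signal is expressed against DMSO controls.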
# [17] = molecular target: Thyroid hormone receptor alpha (Rattus norvegicus) + Thyroid hormone receptor beta (Rattus norvegicus) (UniProt P18113+P63059); assay: TOX21_TR_LUC_GH3_Agonist_Followup: Tox21 GH3 Thyroid Hormone Receptor Agonism Luciferase Follow-Up Assay (AID 2283939)
# Thyroid hormone receptor alpha (Rattus norvegicus) + Thyroid hormone receptor beta (Rattus norvegicus), sequence (P63059 whole entry, looked up): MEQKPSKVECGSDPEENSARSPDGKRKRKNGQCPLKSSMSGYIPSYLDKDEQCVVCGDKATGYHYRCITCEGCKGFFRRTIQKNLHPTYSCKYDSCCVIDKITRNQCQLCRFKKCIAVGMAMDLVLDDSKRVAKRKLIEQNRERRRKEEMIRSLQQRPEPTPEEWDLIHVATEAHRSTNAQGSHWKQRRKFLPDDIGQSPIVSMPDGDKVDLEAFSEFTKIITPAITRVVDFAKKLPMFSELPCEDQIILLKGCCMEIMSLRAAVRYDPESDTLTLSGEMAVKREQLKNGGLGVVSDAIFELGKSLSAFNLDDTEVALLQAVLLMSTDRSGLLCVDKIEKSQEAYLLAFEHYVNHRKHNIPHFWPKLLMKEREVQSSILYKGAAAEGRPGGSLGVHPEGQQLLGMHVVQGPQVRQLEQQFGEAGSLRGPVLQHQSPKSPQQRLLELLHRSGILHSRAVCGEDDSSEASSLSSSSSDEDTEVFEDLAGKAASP
# Thyroid hormone receptor alpha (Rattus norvegicus) + Thyroid hormone receptor beta (Rattus norvegicus), sequence (P18113 whole entry, looked up): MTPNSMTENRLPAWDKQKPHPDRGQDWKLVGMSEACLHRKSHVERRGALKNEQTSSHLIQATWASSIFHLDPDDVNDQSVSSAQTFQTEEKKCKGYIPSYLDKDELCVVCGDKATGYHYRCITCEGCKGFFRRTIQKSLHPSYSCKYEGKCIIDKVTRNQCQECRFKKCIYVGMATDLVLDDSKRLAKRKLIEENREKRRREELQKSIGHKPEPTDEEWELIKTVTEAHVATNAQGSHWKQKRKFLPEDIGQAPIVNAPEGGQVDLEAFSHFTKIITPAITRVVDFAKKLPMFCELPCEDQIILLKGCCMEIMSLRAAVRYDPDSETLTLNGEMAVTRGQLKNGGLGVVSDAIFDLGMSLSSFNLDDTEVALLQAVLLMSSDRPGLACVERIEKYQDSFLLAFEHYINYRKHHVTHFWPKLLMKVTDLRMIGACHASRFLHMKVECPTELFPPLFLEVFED
# In short: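 Rat GH3 cells (1,500/well) in serum-free assay medium, treated with 15-point series, 92 uM to 5 nM final, for 24 h at 37C. Luciferase via ONE-Glo luminescence; gain of signal fitted against DMSO, T3 positive control.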
structure (smiles),measurement,setting,value
Cc1ccccc1OP(=O)(Oc1ccccc1C)Oc1ccccc1C,outcome,PGR (gene 5241) [1],inactive
same,AC50,PGR (gene 5241) [2],39.9 µM (active)
same,outcome,[3],inactive
same,outcome,[4],inactive
same,outcome,PGR (gene 5241) [5],inactive
same,outcome,PGR (gene 5241) [6],inactive
same,outcome,[7],inactive
O=S(=O)(Oc1ccc(Cl)cc1)c1ccc(Cl)cc1,outcome,PGR (gene 5241) [2],inactive
same,outcome,[3],inactive
same,outcome,[4],inactive
same,outcome,PGR (gene 5241) [6],inactive
Nc1ccc(-c2ccccc2)cc1,AC50,PGR (gene 5241) [2],22.3 µM (active)
same,outcome,[3],inactive
same,outcome,[4],inactive
same,outcome,PGR (gene 5241) [6],inactive
same,outcome,[7],inactive
Cc1cc(Cl)ccc1N,outcome,[8],inactive
same,outcome,[9],inactive
same,AC50,[10],25.5 µM (active)
same,outcome,[11],inactive
same,outcome,[12],inactive
same,outcome,[13],inactive
same,AC50,[14],24.1 µM (active)
O=[N+]([O-])c1ccc(Nc2ccccc2)cc1,AC50,PGR (gene 5241) [2],11.4 µM (active)
same,outcome,[3],inactive
same,outcome,[4],inactive
same,AC50,PGR (gene 5241) [6],12.8 µM (active)
same,outcome,[7],inactive
CC(C)(C)c1ccccc1O,outcome,[15],inactive
CC(C)N(C(=O)CCl)c1ccccc1,outcome,[16],inactive
same,outcome,[15],inactive
O=S(=O)(c1ccc(Cl)cc1)c1cc(Cl)c(Cl)cc1Cl,AC50,PGR (gene 5241) [2],27.3 µM (active)
same,outcome,[3],inactive
same,outcome,[4],inactive
same,AC50,PGR (gene 5241) [6],61 µM (active)
CCOCn1c(-c2ccc(Cl)cc2)c(C#N)c(Br)c1C(F)(F)F,AC50,[16],0.616 µM (active)
same,outcome,[15],inactive
c1csc(-c2ccc(-c3cccs3)s2)c1,outcome,[17],inactive
CC1(C)COP(Oc2ccccc2)OC1,outcome,[17],inactive
CC(C)CC(C)(c1ccc(O)cc1)c1ccc(O)cc1,outcome,PGR (gene 5241) [1],inactive
same,AC50,PGR (gene 5241) [2],12.7 µM (active)
same,outcome,[3],inactive
same,outcome,[4],inactive
same,outcome,PGR (gene 5241) [5],inactive
same,AC50,PGR (gene 5241) [6],12.2 µM (active)
same,outcome,[7],inactive
N#CS,AC50,[16],6.43 µM (active)
same,outcome,[15],inactive
OC(c1ccc(Cl)cc1)(c1ccc(Cl)cc1)c1cccnc1,outcome,PGR (gene 5241) [1],inactive
same,AC50,PGR (gene 5241) [2],29.3 µM (active)
same,outcome,[3],inactive
same,outcome,[4],inactive
same,outcome,PGR (gene 5241) [5],inactive
same,AC50,PGR (gene 5241) [6],62.2 µM (active)
same,outcome,[7],inactive
N#CCCC(Br)(C#N)CBr (stereo unspecified),outcome,[16],inactive
same,outcome,[15],inactive
CC(C)(C1CCC(O)CC1)C1CCC(O)CC1 (stereo unspecified),outcome,PGR (gene 5241) [2],inactive
same,outcome,[3],inactive
same,outcome,PGR (gene 5241) [6],inactive
same,outcome,[7],inactive
